# Rows were chosen to be rich in hits. Some 1.6% of all compounds tested hit in one or more screens of this group.
# Mito fusion yeast – qHTS Assay for Small Molecule Inhibitors of Mitochondrial Division or Activators of Mitochondrial Fusion; S. cerevisiae fusion-defective mutant growth rescue, CellTiterGlo 48 h; Potency, µM (doses to about 46.1 µM), for inactives: at the top dose growth rescue (activation), actives largely listed as activators; 320,000 tested, 0.23% active; also: % of control where 0% means no effect; nearly all actives have a fitted effect of over 45% in size
#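 Temperature-sensitive fusion-defective S. cerevisiae (e.g. fzo1-1, mgm1-5) were grown with compound in YPEG medium (3% ethanol, 3% glycerol) for 48 hours at 37C. Growth rescue was measured as viability by CellTiterGlo luminescence after 10 minutes at ambient.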
# FUS yeast rescue – qHTS for Suppressors of FUS Proteinopathy: Primary screen using FUS-linked yeast assay; Potency, µM (titrated, usually from 76.6 µM), usual class: activators; S. cerevisiae FUS-expressing, growth rescue, OD600, 24 h; 390,000 tested, 0.24% active;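 also: plate controls were DMSO vehicle for no effect and reference control for full effect; nearly all actives have a fitted effect of over 55% in size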
#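 Compound concentration series was pinned onto galactose-induced FUS-expressing yeast seeded at OD 0.005. Plates sat 24hr at 30C; absorbance at 600 nm gave growth. DMSO served as background control.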
# gsp agonist – qHTS for Agonist of gsp, the Etiologic Mutation Responsible for Fibrous Dysplasia/McCune-Albright Syndrome: qHTS | gsp mutant cells, cAMP HTRF, 30 min | Potency, µM (titrated, usually from 76.9 µM), without a hit: top-dose activation (cAMP increase), most hits filed as activators | 340,000 tested, 0.13% active | AID 624287, 2012; active = well fitted activation curve with a large enough effect; inconclusive = small, poorly fitted or top-dose-only effect, or another doubt; inactive = no such curve, though single readings can be large or run the other way; cell line not stated here;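 also: phosphodiesterase inhibitor Ro 20-1724 added with compounds to block cAMP breakdown; nearly all actives have a fitted effect of over 60% in size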
#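 Cells in DMEM/10% FBS with G418 were pretreated with compounds in DMSO plus […] (300 uM stock) for 30 min at 37C. cAMP was measured by HTRF (cAMP-d2 plus anti-cAMP antibody-K) after 30 min at room temperature.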
# 12-LOX inh – Primary qHTS assay for inhibitors of human arachidonate 12S-lipoxygenase (ALOX12): Round 2. Polyunsaturated fatty acid lipoxygenase ALOX12 (Homo sapiens), P18054. purified 12hLO, xylenol orange hydroperoxide absorbance. Potency, µM (highest dose often 108 µM), inactives show at the top dose activity change, negative = inhibition, most hits filed as inhibitors. 580,000 tested, 1.1% active. AID 1671190, 2021; also: % is scaled to controls: 0 for no effect and ±100 for the full control effect
# Target sequence (P18054 whole entry, looked up): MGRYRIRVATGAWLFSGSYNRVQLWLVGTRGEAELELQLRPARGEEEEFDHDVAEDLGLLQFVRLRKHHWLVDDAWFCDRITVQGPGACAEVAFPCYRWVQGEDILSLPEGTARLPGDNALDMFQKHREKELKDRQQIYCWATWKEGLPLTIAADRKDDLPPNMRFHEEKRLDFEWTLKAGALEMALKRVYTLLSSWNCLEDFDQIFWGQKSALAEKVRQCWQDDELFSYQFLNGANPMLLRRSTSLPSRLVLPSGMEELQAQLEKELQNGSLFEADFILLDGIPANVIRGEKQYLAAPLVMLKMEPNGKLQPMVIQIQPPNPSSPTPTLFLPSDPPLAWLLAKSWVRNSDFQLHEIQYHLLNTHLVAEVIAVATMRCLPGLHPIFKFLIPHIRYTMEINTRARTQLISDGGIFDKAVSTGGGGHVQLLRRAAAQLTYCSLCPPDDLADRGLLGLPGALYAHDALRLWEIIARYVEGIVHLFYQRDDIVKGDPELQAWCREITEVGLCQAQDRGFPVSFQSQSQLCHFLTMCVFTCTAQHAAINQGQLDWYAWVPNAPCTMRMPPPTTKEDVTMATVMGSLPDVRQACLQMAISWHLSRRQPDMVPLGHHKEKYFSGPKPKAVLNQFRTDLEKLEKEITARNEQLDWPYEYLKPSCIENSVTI
#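 Purified human 12hLO (150 nM final) in 25 mM Hepes, 0.01% Triton X-100, pH 7.0 was preincubated 15 min at room temperature with compound. Then 40 uM arachidonic acid was added, 30 min. Hydroperoxide was read by Fe-XO absorbance ratio 573/405 nm.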
# gsp antag – qHTS for Antagonists of gsp, the Etiologic Mutation Responsible for Fibrous Dysplasia/McCune-Albright Syndrome: qHTS. gsp-mutant cells, cAMP HTRF, 30 min. Potency, µM (series often up to 76.9 µM), without a hit: at the highest dose activity change, negative = inhibition, usual class: inhibitors. 340,000 tested, 0.4% active. AID 624288, 2012; calls by dose curve; cell line not stated here;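 also: intracellular cAMP measured with PDE inhibitor Ro 20-1724 present during compound exposure; % is scaled to controls: 0 for no effect and ±100 for the full control effect; nearly all actives have a fitted effect of over 65% in size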
#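 Measurement of cellular cAMP by homogeneous time-resolved fluorescence following a 30 min compound exposure at 37C. The PDE inhibitor […] was present throughout; the assay buffer was DPBS with 0.05% BSA and 0.005% Tween 20.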
# The depositor's hits bear a star; i = inactive; u = inconclusive; x = not tested or not shown; [ ] = remark or other dose. Unless noted, calls follow the shape of the dose curve; as a rule, active = well fitted curve in the direction sought with a large enough effect; inconclusive = small, poorly fitted or top-dose-only effect, or another doubt; inactive = no such curve, though single readings can be large; an effect the other way counts as inactive or inconclusive. Potency is read from the fitted curve at half-maximal effect.
SMILES,Mito fusion yeast,FUS yeast rescue,gsp agonist,12-LOX inh,gsp antag
O=C(Nc1c(NC2CCCCC2)c2ccccc2oc1=O)c1cccc(Cl)c1,x,x,x,-11%,x
COc1ccccc1-c1cc(-c2ccc(=O)[nH]c2)c2cncn2c1,x,x,x,22µM*,x
S=C(NN=C1CCCCCC1)Nc1ccc(Cl)cc1,-3%,i,29%,u,-30%
O=C1N=C(N2CCN(c3ccccc3)CC2)S/C1=C/c1cccs1,u,u,5%[15.4 µM],-9%,-18%
CCC1=C(OC(=O)N(CC)CC)N2C(=O)OC(=NCCc3c[nH]c4ccccc34)[C@]2(Cc2ccccc2)[C@H]2C1=CC[C@H]1C(=O)N(CC(=O)OC)C(=O)[C@H]12,-13%,u,7%,-14%,u
Cc1nc(N2CCC(C)CC2)c2c(C)c(C(=O)Nc3ccc4c(c3)OCCO4)sc2n1,24%,i,30%,1%,-11%
CCOC(=O)c1[nH]c(C)c(C=O)c1C,x,x,x,1%,x
COCCn1c(SCc2ccc(C(=O)OC)o2)nc2ccccc2c1=O,13%,i,-48%,2%,-3%
COc1cccc(-c2nc(CSCC(=O)NCc3ccccc3)c(C)o2)c1,x,x,x,16%,x
O=C(Cc1cccc(C(F)(F)F)c1)NC1(c2ccccc2)CCC1,x,x,x,35µM*,x
O=C(COc1ccc(-c2nnc3n2CCCC3)cc1)Nc1ccccc1,x,x,x,52%,x
CCCCCNC(=O)c1cc(-c2ccc(OC)cc2)nc2ccccc12,x,x,x,32µM*,x
CCOC(=O)C(=CNc1ccc2c(c1)c1ccccc1n2CC)C(=O)OCC,0%,i,1%,0%,32µM*
N#CC(c1nc2ccccc2nc1NC1CCCC1)S(=O)(=O)c1ccc(F)cc1 (stereo not given),x,x,x,-22%,x
CC(C)C(C)NC(=O)CSc1nc(C2CC2)nc2ccccc12 (stereo not given),x,x,x,-2%,x
COc1ccc(CN(CCC(c2ccc(F)cc2)C2CCOC(C)(C)C2)C(=O)c2ccco2)cc1 (stereo not given),18%,u,2%[15.4 µM],u,22µM*
CN(C)CCCNS(=O)(=O)c1ccc(N2CCN(Cc3ccc4c(c3)OCO4)CC2)c([N+](=O)[O-])c1,-9%,i,-5%,2.8µM*,1%
COc1ccccc1/C=C/C(=O)NC(=S)NCC1CCCO1 (stereo not given),-3%,i,2%[15.4 µM],40µM*,-9%
Cc1ccc(-c2c3c([nH]c(=S)c2C#N)CCCC3)o1,10%,u,u,u,15%
CC(C)(C)OC(=O)N1CCC(c2c(C(=O)N3CCN(c4ccc(Cl)cc4)CC3)cnn2-c2ccc(F)cc2F)CC1,x,22µM*,x,-14%,x
COc1ccc(S(=O)(=O)/N=C2/NC(=O)/C(=C/c3ccco3)S2)cc1,1%,x,6%,18µM*,-4%
CC(=O)NCC(=O)N1Cc2ccccc2CC2(CCCN2CC2CCCC2)C1 (stereo not given),x,x,x,4%[6.33 µM],x
C[C@@]12C(=O)N(c3cccc(Cl)c3)C(=O)N1[C@H](c1ccc(Cl)cc1)[C@@H]1C(=O)N(C3CCCCC3)C(=O)[C@@H]12,3%,u,x,-9%,-12%
COc1cccc(-c2ccccc2CN)c1,x,x,x,34%[176 µM],x
COc1ccc(-n2c(COc3ccccc3)nnc2SCc2nc3ccccc3[nH]2)cc1,x,i,x,x,x
SMILES,Mito fusion yeast,FUS yeast rescue,gsp agonist,12-LOX inh,gsp antag
Cc1ccc(CNC(=O)CCc2ncc(-c3ccc(F)cc3)o2)cc1F,x,x,x,21%,x
CCOC(=O)C1CCCN(C(=O)c2ccc3c(c2)[nH]c(=O)c(=O)n3CC)C1 (stereo not given),x,x,x,2%,x
COc1ccc(CCNC(=O)c2cc(-c3ccccc3)c(N3CCOCC3)s2)c(OC)c1OC,-1%,u,-18%,0%,32µM*
COCCCn1c(C(=O)N2CCOCC2)cc2c(=O)n3ccccc3nc21,1%,i,u,2%,10%
O=C(CSc1nc2ccccc2c(=O)[nH]1)c1cccs1,7%,i,8%,6.3µM*,6%
Fc1ccc(-c2c[nH]c(=S)n2Cc2ccccc2)cc1,-1%,i,1%,50µM*,-2%
Cc1ccc(N/N=C/c2ccc(C#N)cc2)cc1Cl,x,x,x,3.2µM*,x
NC(=S)NN=C1c2ccccc2-c2ccccc21,30%,i,-43%,35µM*,-5%
O=C(NCc1cccnc1)Nc1ccc(Cl)cc1,-1%,i,29%,3%,11µM*
N#CC1=C(N)OC2=C(C(=O)CC(c3ccc(Cl)cc3)C2)C1c1ccccc1Cl (stereo not given),x,x,x,16µM*,x
Cc1ccc(C)c(N2CCN(C(=O)CCC(=O)N3CCOc4ccc(Cl)cc43)CC2)c1,18%,25µM*,-17%,36%,-22%
COc1cc(/C=C2/C(=O)NN(c3cccc(C)c3)C2=O)cc([N+](=O)[O-])c1O,-7%,i,-46%,u,-6%
CCCCn1c(SCc2cc(=O)oc3c(C)c(C)ccc23)n[nH]c1=O,x,x,x,-11%,x
Cc1sc2ncnc(N3CCOCC3)c2c1-c1ccccc1,x,x,x,8%,x
CN(CC(=O)NCc1nc(-c2ccccc2)no1)S(=O)(=O)c1cc(Cl)ccc1Cl,x,x,x,-47%,x
COC(=O)c1ccc(C2/C(=C(\O)c3ccc4c(c3)OCCO4)C(=O)C(=O)N2c2nnc(C)s2)cc1 (stereo not given),0%,u,u,u,3%
c1ccc(-c2noc(-c3cncnc3NCC3CCCCC3)n2)cc1,x,x,x,66%,x
Cc1nn(-c2ccccc2)c(C)c1NC(=O)COc1ccc2ccccc2c1,u,i,-56%,4%,16µM*
N#C/C(=C/c1ccccc1)C(=O)Nc1ccc(N2CCOCC2)cc1,x,x,x,2.5µM*,x
Cc1ccc(NC(=S)NNC(=O)C2CC2c2ccc(C)cc2)cc1 (stereo not given),10%,28µM*,4%,u,-4%
O=C(Nc1cccc(C(F)(F)F)c1)O[C@@H]1CO[C@H]2[C@@H]1OC[C@@H]2NC(=S)NC1CCCCC1,x,x,x,45µM*,x
COc1ccc([C@@H]2C[C@H](c3ccccc3)Oc3cc(C)cc(C)c32)cc1,3%,i,x,1.1µM*,13%
COc1cc(C(C(=O)NC2CCCCC2)N(C(=O)Cc2c[nH]c3ccccc23)c2ccccc2C)cc(OC)c1OC (stereo not given),-3%,22µM*,-79%,-16%,-17%
CCCCc1ccc(S(=O)(=O)Nc2ccc(C)c(NS(C)(=O)=O)c2)cc1,8%,i,-11%[15.4 µM],u,4%
CCOc1ccc(NC2=NCC(=O)N2Cc2cccs2)cc1,13%,i,0%,35µM*,-8%
SMILES,Mito fusion yeast,FUS yeast rescue,gsp agonist,12-LOX inh,gsp antag
OCCn1c(-c2ccc3c(c2)OCO3)csc1=Nc1ccccc1,12%,i,-23%,u,28µM*
O=c1c(-c2ccco2)nc2ccccc2n1C(c1ccccc1)c1nc2ccccc2[nH]1 (stereo not given),x,u,x,18µM*,x
O=C(CCN1C(=O)/C(=C/c2cccs2)SC1=S)Nc1cccc(O)c1,-5%,i,-39%,-8%,40µM*
Cn1c([N+](=O)[O-])cnc1N1CCN(c2nncs2)C1=O,3%,i,10µM*,7%,5%
Cc1cc(NC(=O)CSc2nc3ccccc3n2CCC#N)no1,-1%,i,-6%[15.4 µM],-2%,10µM*
O=C(NCCC(c1ccccc1)c1ccccc1)c1cnccn1,4%,x,12%,-12%,3%

# Bioassay records deposited in PubChem by National Center for Advancing Translational Sciences (NCATS).
